# Source: ChEMBL document CHEMBL1961873, “Compounds: GSK PKIS; Assays: Nanosyn kinase panel” (2012)
# Legend:
# [1] = target: Mast/stem cell growth factor receptor Kit (Homo sapiens) (UniProt P10721); settings: at 1 µM
# [2] = test system: Mast/stem cell growth factor receptor Kit (Homo sapiens), P10721 [D816V]; settings: at 0.1 µM
# [3] = test system: Mast/stem cell growth factor receptor Kit (Homo sapiens), P10721 [D816V]; settings: at 1 µM
# [4] = test system: Mast/stem cell growth factor receptor Kit (Homo sapiens), P10721 [T670I]; settings: at 0.1 µM
# [5] = test system: Mast/stem cell growth factor receptor Kit (Homo sapiens), P10721 [T670I]; settings: at 1 µM
# [6] = test system: Mast/stem cell growth factor receptor Kit (Homo sapiens), P10721 [V560G]; settings: at 0.1 µM
# [7] = test system: Mast/stem cell growth factor receptor Kit (Homo sapiens), P10721 [V560G]; settings: at 1 µM
# [8] = target: Tyrosine-protein kinase Lck (Homo sapiens) (UniProt P06239); settings: at 0.1 µM
# [9] = target: Tyrosine-protein kinase Lck (Homo sapiens) (UniProt P06239); settings: at 1 µM
# [10] = target: Leukocyte tyrosine kinase receptor (Homo sapiens) (UniProt P29376); settings: at 0.1 µM
# [11] = target: Leukocyte tyrosine kinase receptor (Homo sapiens) (UniProt P29376); settings: at 1 µM
# [12] = target: Tyrosine-protein kinase Lyn (Homo sapiens) (UniProt P07948); settings: at 0.1 µM
# [13] = target: Tyrosine-protein kinase Lyn (Homo sapiens) (UniProt P07948); settings: at 1 µM
# [14] = target: Tyrosine-protein kinase Lyn (Homo sapiens) (UniProt P07948); settings: at 0.1 µM; remark: listed apart in the source
# [15] = target: Tyrosine-protein kinase Lyn (Homo sapiens) (UniProt P07948); settings: at 1 µM; remark: listed apart in the source
# [16] = target: T1, Tyrosine-protein kinase Mer (Homo sapiens) (UniProt Q12866); settings: at 0.1 µM
# T1 sequence (whole entry): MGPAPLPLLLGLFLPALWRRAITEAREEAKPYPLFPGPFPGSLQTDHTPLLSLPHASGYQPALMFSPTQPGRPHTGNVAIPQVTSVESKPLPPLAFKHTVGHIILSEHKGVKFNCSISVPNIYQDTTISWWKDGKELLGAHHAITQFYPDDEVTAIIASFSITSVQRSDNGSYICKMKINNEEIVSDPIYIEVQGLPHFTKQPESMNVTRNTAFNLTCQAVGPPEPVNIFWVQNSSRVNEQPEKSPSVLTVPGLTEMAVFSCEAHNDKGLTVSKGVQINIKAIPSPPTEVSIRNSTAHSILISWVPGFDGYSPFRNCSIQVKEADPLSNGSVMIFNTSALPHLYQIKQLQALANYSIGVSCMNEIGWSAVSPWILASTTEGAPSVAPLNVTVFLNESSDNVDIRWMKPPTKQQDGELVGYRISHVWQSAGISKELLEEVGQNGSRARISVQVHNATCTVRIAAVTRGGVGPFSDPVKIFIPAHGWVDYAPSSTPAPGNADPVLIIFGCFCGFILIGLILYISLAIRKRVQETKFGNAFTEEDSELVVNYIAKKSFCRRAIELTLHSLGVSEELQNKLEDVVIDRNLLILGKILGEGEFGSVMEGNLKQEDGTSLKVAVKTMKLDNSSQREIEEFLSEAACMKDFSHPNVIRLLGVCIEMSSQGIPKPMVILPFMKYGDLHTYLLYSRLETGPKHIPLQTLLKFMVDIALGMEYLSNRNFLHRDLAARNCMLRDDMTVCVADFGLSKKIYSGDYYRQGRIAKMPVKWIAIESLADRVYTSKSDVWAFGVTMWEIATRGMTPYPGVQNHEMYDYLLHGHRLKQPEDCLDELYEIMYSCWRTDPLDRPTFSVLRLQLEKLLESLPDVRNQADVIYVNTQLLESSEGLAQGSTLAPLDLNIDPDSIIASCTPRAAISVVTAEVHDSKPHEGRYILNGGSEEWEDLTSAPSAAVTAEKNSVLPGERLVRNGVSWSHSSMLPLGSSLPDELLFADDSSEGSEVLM
# [17] = target: T1, Tyrosine-protein kinase Mer (Homo sapiens); settings: at 1 µM
# [18] = target: Hepatocyte growth factor receptor (Homo sapiens) (UniProt P08581); settings: at 0.1 µM
# [19] = target: Hepatocyte growth factor receptor (Homo sapiens) (UniProt P08581); settings: at 1 µM
# [20] = target: T2, Muscle, skeletal receptor tyrosine-protein kinase (Homo sapiens) (UniProt O15146); settings: at 0.1 µM;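 further: values are mean inhibition of MuSK from the GSK PKIS kinase screening panel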
# T2 sequence (whole entry): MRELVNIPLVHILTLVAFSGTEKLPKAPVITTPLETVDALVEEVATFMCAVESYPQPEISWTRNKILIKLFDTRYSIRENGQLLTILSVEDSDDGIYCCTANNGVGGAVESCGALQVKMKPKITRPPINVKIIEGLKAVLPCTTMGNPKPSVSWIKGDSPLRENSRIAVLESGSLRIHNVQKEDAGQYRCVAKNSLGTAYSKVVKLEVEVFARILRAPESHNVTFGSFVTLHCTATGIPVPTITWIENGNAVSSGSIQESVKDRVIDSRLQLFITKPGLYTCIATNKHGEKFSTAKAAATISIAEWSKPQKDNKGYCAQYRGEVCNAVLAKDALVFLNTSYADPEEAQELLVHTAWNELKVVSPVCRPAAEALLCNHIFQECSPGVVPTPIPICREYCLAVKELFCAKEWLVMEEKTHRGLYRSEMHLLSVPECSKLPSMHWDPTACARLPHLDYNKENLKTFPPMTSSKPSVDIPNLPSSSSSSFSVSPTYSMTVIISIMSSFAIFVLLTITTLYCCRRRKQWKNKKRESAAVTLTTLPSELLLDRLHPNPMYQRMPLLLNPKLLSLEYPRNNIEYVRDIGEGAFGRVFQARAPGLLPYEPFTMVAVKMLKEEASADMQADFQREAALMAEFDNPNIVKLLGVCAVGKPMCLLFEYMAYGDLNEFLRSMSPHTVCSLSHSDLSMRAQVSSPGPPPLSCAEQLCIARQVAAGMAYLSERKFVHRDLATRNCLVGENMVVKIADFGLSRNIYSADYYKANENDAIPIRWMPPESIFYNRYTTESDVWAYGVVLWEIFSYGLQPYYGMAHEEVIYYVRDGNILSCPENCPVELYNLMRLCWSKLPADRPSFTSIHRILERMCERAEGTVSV
# Sequence of Tyrosine-protein kinase Lyn (Homo sapiens) (P07948 2-512 limits assumed): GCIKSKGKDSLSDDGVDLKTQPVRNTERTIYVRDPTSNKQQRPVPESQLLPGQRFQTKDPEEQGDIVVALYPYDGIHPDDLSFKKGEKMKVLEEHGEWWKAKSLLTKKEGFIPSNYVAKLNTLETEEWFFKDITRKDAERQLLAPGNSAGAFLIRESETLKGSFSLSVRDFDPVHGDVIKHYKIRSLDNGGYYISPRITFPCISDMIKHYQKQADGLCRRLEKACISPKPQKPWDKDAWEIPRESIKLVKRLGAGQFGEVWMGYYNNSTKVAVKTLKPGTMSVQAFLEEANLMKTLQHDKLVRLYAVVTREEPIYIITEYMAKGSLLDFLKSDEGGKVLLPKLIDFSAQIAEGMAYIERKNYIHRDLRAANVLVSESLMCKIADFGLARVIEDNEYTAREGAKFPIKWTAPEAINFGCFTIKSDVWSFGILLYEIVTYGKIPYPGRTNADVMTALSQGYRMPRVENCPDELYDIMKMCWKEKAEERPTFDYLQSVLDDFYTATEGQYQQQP
# Sequence of Mast/stem cell growth factor receptor Kit (Homo sapiens), P10721 [T670I] (P10721 whole entry T670I): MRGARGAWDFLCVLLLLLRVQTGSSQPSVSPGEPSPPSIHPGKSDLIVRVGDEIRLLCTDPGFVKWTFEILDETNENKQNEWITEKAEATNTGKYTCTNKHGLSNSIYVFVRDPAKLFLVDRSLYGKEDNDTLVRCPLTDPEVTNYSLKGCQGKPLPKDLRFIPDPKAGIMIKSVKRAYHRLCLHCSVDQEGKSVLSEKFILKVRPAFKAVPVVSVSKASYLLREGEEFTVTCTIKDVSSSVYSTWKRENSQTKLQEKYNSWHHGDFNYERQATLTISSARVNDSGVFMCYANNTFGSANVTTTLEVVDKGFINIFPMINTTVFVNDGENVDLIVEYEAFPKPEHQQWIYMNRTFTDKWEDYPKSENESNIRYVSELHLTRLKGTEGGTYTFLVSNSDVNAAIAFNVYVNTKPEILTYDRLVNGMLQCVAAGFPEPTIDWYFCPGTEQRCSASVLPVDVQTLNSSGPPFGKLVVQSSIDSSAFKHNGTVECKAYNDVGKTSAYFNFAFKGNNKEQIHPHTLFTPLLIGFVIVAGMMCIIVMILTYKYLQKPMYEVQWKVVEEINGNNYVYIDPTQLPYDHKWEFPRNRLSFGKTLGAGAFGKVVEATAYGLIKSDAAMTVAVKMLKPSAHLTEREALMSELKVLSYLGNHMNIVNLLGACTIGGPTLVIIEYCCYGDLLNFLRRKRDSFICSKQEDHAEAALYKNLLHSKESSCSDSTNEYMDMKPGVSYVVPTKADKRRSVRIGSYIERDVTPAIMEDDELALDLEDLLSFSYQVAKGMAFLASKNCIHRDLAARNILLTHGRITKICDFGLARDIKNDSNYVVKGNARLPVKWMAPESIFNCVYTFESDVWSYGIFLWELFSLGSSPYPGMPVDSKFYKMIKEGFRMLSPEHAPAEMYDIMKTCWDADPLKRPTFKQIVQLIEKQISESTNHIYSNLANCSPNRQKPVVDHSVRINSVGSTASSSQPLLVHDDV
# Sequence of Mast/stem cell growth factor receptor Kit (Homo sapiens), P10721 [D816V] (P10721 whole entry D816V): as the sequence (P10721 whole entry T670I) above, with I670T, D816V counted along it
# Sequence of Tyrosine-protein kinase Lck (Homo sapiens) (P06239 2-509 limits assumed): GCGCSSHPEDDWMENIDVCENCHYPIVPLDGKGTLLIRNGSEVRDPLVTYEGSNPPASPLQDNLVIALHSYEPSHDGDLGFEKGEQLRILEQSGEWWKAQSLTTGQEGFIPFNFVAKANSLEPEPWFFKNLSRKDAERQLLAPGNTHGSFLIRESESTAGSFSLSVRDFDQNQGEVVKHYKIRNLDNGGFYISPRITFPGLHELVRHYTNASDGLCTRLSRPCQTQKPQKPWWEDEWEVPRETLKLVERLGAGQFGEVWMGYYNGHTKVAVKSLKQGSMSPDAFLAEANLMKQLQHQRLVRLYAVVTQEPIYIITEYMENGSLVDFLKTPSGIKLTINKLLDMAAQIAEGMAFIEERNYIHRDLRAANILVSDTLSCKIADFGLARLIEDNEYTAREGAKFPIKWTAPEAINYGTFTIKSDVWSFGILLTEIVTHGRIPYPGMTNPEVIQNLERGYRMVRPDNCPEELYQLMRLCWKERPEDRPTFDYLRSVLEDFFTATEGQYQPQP
# Sequence of Hepatocyte growth factor receptor (Homo sapiens) (P08581 whole entry): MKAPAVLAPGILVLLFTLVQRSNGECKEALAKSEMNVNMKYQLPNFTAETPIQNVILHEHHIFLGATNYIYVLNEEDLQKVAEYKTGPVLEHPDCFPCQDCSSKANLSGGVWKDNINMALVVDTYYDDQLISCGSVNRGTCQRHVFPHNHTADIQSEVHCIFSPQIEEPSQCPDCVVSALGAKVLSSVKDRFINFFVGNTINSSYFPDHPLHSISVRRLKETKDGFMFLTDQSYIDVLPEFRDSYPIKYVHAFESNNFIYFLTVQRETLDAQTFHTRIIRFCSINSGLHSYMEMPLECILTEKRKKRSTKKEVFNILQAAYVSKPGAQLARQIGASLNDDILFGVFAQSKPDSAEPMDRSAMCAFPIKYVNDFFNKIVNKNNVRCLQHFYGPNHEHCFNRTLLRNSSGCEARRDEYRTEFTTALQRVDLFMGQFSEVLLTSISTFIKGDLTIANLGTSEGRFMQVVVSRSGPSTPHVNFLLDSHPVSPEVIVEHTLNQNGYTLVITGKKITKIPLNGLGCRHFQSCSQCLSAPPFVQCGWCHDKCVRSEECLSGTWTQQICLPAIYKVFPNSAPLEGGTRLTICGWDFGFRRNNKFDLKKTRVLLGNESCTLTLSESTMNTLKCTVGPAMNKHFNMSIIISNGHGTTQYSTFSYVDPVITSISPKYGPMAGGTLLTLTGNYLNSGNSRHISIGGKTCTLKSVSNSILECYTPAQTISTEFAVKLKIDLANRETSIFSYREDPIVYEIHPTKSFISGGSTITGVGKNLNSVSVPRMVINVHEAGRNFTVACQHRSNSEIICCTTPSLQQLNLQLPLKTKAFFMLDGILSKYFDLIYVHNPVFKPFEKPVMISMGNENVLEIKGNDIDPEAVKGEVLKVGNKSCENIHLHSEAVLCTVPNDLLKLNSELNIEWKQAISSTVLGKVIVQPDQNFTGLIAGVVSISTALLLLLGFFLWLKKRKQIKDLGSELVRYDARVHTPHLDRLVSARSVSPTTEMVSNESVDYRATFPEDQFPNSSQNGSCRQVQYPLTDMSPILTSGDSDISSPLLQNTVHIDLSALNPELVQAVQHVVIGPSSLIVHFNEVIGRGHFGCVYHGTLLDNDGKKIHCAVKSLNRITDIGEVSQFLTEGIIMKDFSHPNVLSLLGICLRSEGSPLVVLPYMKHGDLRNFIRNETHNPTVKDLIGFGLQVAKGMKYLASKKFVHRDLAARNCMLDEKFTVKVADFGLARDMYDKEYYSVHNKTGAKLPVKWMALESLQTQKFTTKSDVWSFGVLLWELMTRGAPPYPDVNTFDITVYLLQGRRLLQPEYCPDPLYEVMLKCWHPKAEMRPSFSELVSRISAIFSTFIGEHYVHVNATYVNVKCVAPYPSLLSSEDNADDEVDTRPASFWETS
# Sequence of Mast/stem cell growth factor receptor Kit (Homo sapiens), P10721 [V560G] (P10721 whole entry V560G): as the sequence (P10721 whole entry T670I) above, with V560G, I670T counted along it
# Sequence of Mast/stem cell growth factor receptor Kit (Homo sapiens) (P10721 whole entry): as the sequence (P10721 whole entry T670I) above, with I670T counted along it
# Sequence of Leukocyte tyrosine kinase receptor (Homo sapiens) (P29376 whole entry): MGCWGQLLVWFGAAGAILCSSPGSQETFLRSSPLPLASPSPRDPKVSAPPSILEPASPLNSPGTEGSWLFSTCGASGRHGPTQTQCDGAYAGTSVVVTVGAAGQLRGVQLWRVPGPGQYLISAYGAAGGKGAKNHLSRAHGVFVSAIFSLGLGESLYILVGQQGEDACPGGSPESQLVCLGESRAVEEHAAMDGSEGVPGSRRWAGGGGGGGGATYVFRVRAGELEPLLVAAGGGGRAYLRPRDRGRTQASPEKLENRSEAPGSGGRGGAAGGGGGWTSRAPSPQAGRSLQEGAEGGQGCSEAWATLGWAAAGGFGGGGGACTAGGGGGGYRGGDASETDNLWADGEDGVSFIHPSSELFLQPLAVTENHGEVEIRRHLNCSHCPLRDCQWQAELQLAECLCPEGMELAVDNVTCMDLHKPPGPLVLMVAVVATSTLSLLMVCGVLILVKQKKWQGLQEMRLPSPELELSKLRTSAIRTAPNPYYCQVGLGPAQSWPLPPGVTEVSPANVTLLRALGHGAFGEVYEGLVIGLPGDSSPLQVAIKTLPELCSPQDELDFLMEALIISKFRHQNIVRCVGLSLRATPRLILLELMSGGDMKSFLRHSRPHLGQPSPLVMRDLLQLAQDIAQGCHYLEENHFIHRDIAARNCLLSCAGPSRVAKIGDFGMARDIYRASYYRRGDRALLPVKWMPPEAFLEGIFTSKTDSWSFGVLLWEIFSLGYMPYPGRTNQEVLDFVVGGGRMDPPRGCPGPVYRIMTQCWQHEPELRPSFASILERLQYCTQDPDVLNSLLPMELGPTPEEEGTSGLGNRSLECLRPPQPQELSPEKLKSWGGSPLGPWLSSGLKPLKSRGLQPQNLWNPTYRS
Compound,inhibition [1],inhibition [2],inhibition [3],inhibition [4],inhibition [5],inhibition [6],inhibition [7],inhibition [8],inhibition [9],inhibition [10],inhibition [11],inhibition [12],inhibition [13],inhibition [14],inhibition [15],inhibition [16],inhibition [17],inhibition [18],inhibition [19],inhibition [20]
CS(=O)(=O)CCNCc1ccc(-c2ccc3ncnc(Nc4ccc(OCc5ccccc5)c(Br)c4)c3c2)o1,3.91%,4.87%,2.18%,2.66%,1.79%,-3.28%,-1.19%,0.4%,4.79%,2.96%,4.86%,4.6%,7.84%,2.75%,5.83%,2.91%,13.9%,1.81%,6.53%,1.27%
COc1ccc2ncn(-c3cc(O[C@H](C)c4ccccc4Cl)c(C(N)=O)s3)c2c1,23.1%,2.74%,7.75%,2.4%,7.3%,-1.68%,0.26%,-2.03%,-1.76%,2.73%,2.89%,3.82%,5.65%,2.15%,2.91%,2.41%,4.42%,4.37%,4.23%,2.62%
CCc1cccc(CC)c1/C=C/c1cncc(C(=O)NC)c1,0.22%,2.9%,0.24%,1.07%,2.14%,-2.51%,4.63%,3.18%,4.94%,1.51%,0.4%,3.99%,5.8%,1.75%,4.91%,-0.22%,4.08%,-0.26%,1.69%,3.82%
C/C(Nc1ccc(S(N)(=O)=O)cc1)=C1/C(=O)Nc2ccccc21,90.9%,-0.26%,-1.16%,21%,82.5%,3.94%,22.4%,-1.24%,4.22%,1.12%,9.41%,1.53%,8.14%,0.71%,6.94%,0.6%,9.21%,3.68%,9.39%,3.8%
COc1ccc2cc(-c3c(-c4ccncc4)nc(-c4ccc(S(C)(=O)=O)cc4C)n3C)ccc2c1,4.85%,1.65%,4.38%,2.6%,4.5%,1.82%,-0.08%,1.82%,8.97%,3.22%,5.96%,6.65%,22.3%,3.79%,16.7%,2.19%,9.48%,2.55%,4.21%,3.24%
COc1cc(Nc2ncc3c(C)nc(-c4cccc(Oc5ccccc5)c4)n3n2)cc(OC)c1OC,18.8%,2.25%,0.81%,0.81%,-0.67%,-2.03%,1.13%,1.24%,5.01%,3.21%,3.54%,3.39%,4.7%,1.89%,3.75%,1.36%,1.57%,1.11%,-0.18%,1.49%
